Source: PubChem BioAssay AID1508622 (National Center for Advancing Translational Sciences (NCATS), 2021)
Calls of active or inactive are those of the source. Calls follow the shape of the dose curve; as a rule, active = well fitted activation curve with a large enough effect; inconclusive = small, poorly fitted or top-dose-only effect; inactive = no such curve, though single readings can be large or run the other way.

Test: Confirmatory qHTS for Identification of Small Molecule Activators of Huntingtin-Antisense Promoter Activity
Details: HEK293 HTT-AS promoter firefly luciferase reporter, 24 h; series mostly up to 57.5 µM; activity change, positive = activation: at the top concentration
Outline: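 Plated reporter HEK293 cells (24 h) received library compounds at up to 57.5 uM final or 50 uM PTC124, incubated 24 h at 37C; firefly luciferase luminescence was then recorded with Dual-Glo reagent.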
Potency is read from the fitted curve at half-maximal effect.

Activity change, positive = activation, inactive:
COC(=O)c1c(C)oc2ccc(N(C(=O)c3ccncc3)S(=O)(=O)c3ccc(OC)cc3)cc12 -94.2%, CCOc1ccc(NC(=O)c2ccc(F)c(S(=O)(=O)N(CC)Cc3ccccc3)c2)cc1 -86.7%, Cc1cc(NC(=O)NCc2ccc3c(c2)CCN3C(=O)c2ccccc2)ccc1Br -79.8%, COc1cccc(C(=O)Nc2nc(-c3nnn(-c4cccc(Cl)c4C)c3C)ns2)c1 -52.1%, CCN1C(=O)c2ccccc2Sc2ccc(NC(=O)c3cccc(C)c3)cc21 -40.2%, CCc1ccc(NC(=O)c2ccc(F)c(S(=O)(=O)N3CCc4ccccc4C3)c2)cc1 -90.5%, COc1ccc(C(=O)N2CCC(c3nc4ccccc4s3)CC2)cc1Cl -92.9%, CCOc1ccc(-n2ccnc2SCC(=O)Nc2cc(C)ccc2C)cc1 -58.9%, CC1Cc2cc(S(=O)(=O)NCc3ccc(F)cc3)ccc2N1C(=O)C1CCC1 (centres undefined) -29.9%, O=C(Nc1nnc(S(=O)(=O)N2CCc3ccccc32)s1)c1cccc(Cl)c1 -45.6%, COc1cc(CN(C(=O)COc2ccc(C)cc2)c2ccccn2)cc(OC)c1OC -40.7%, CCc1ccc(OCC(=O)NCC(c2ccc(Cl)cc2)N2CCOCC2)cc1 (centres undefined) -12.9%, CCN(CC)S(=O)(=O)c1ccc(NC(=O)CCc2c(C)nc3cc(-c4ccc(Cl)cc4)nn3c2C)cc1 -85.7%, COc1ccc(CC(=O)Nc2ccc(-c3nc4ccccc4s3)cc2Cl)cc1OC -32.9%, O=C(Nc1cc(Cl)cc(Cl)c1)c1ccc(F)c(S(=O)(=O)N2CCCC2)c1 -45.6%, CCCCCN1C(C(=O)c2ccccc2)=C(OC(=O)CC)c2ccccc2S1(=O)=O -42.2%, COc1ccc(-c2[nH]c3ccccc3c2SCCNC(=O)c2cc(OC)c(OC)c(OC)c2)cc1 -35%, O=C(Cn1cc(S(=O)(=O)Cc2ccccc2F)c2ccccc21)Nc1ccc(F)c(Cl)c1 -56.5%, COc1ccc(NC(=O)Cc2csc(COc3cccc(C)c3)n2)cc1OC -68.6%, Cc1ccc(Cl)cc1N1CCN(C(=O)C2CCN(S(=O)(=O)c3ccc4c(c3)oc(=O)n4C)CC2)CC1 -28%, CCN1C(=O)c2ccccc2Sc2ccc(NC(=O)Nc3ccccc3OC)cc21 -26.7%, Cc1ccc(Cl)cc1N1CCN(C(=O)CCS(=O)(=O)c2ccc3c(c2)oc(=O)n3C)CC1 -41.9%, CCN(C(=O)CSc1nc(-c2ccccc2)no1)c1cccc(C)c1 14.2%, CCOc1ccccc1CNC(=O)c1ccc2nc(Cc3ccc(OC)cc3)oc2c1 -20.2%, CCC1=C(c2ccc(C)cc2)S(=O)(=O)N=C1N1CCC(C(=O)NCCc2ccc(Cl)cc2)CC1 -68.7%, CCc1nc2ccc(C(=O)NCCc3ccc(OC)cc3OC)cc2nc1CC 4.01%, COc1cc(CCC(=O)NCc2ccc3c(c2)CCN3C(=O)c2ccccc2)cc(OC)c1OC -12.6%, COc1ccc(-n2c(=O)[nH]c3cc(C(=O)NCCc4ccc(Cl)cc4)ccc3c2=O)cc1OC -46.8%, O=S(=O)(Nc1ccc(F)c(C(F)(F)F)c1)c1ccc(N2CCCCS2(=O)=O)cc1 -93.8%, COc1cc(C2C(C(=O)Nc3ccccc3C)=C(C)Nc3nc(SCc4cc(C)ccc4C)nn32)ccc1O (centres undefined) -41.1%, CCOC(=O)C1CCN(C(=O)Cn2c(-c3cccs3)cc3cc(Cl)ccc32)CC1 -14%, COc1ccc(-c2nc3cc(NC(=O)Cc4ccc(Cl)cc4)ccc3o2)cc1OC -40.8%, O=c1[nH]c2ccc(NCc3ccc(-c4ccccc4)o3)cc2[nH]1 -25.6%, COc1ccc(CNS(=O)(=O)c2ccc(N3CCCCS3(=O)=O)cc2)cc1 -94%, CC(C)C(=O)N1c2ncnn2C2(CCCCC2)[C@@H]2CCCC[C@@H]21 -18.3%, COc1ccc(OC)c(CCNC(=O)c2cnn(-c3ccc(C)cc3C)c2C2CCN(C(=O)OC(C)(C)C)CC2)c1 -34%, O=C(Nc1ccc(Br)cc1)c1ccc(F)c(S(=O)(=O)NC2CCCCCC2)c1 -76.2%

Potency, active:
COc1cccc(-c2cn3c(n2)sc2cc(C(=O)NCc4cccs4)ccc23)c1 8.49 µM, Cc1ccc(-n2ncc3c(N(CCO)Cc4ccccc4)ncnc32)cc1 1.07 µM
